Measured values from the supplement of paper PMC8975748.
Where a name gives a salt, the structure may show the parent alone. ± gives the standard deviation of the averaged measurements.

Columns and labels:
[1] = system: Saccharomyces cerevisiae BY4741 SeMeCo community; assay: mean cell size (pixel area) (pixels); higher = larger cells; details: 10 µM; 24 h; SM minimal medium
Procedure, shortened: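 Mean cell pixel area per well was measured in a four-plasmid fluorescent community of Saccharomyces cerevisiae BY4741, where every plasmid complements one auxotrophy and carries a fluorescent marker. Cells from an overnight preculture at OD600 = 1.0 were diluted to OD600 = 0.3 and dispensed at 70 µl into 384-well plates acoustically predosed with drug to a final 10 µM in SM medium. Incubation lasted 24 h, followed by paraformaldehyde fixation, automated confocal imaging and analysis in Harmony. Reported figures are averaged over 3 replicates. Same SeMeCo high-content imaging drug screen: Selleck FDA-approved drugs at 10 µM, 24 h in SM medium, 384-well plates, 3 replicates.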

[2] = system: Saccharomyces cerevisiae BY4741 SeMeCo community; assay: z-score of subpopulation abundance vs DMSO median, subpopulation auxotrophic for M; higher = larger share of this subpopulation than in DMSO controls; details: 10 µM; 24 h; SM minimal medium; subpopulation (auxotrophy): M
Procedure, shortened: (§1)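 Four plasmids, each restoring a single auxotrophy and encoding a distinct fluorescent protein, were carried by a Saccharomyces cerevisiae BY4741 community. After overnight growth to OD600 1.0 and dilution to 0.3, 70 µl per well was grown for 24 h in minimal SM medium on 384-well plates acoustically predosed with library drugs at 10 µM final. Following paraformaldehyde fixation, automated confocal microscopy was used, with single-auxotroph fluorescent strains defining thresholds and autofluorescence correction. Subpopulation abundance was then scored as a z-score against the vehicle-well median.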

[3] = system: Saccharomyces cerevisiae BY4741 SeMeCo community; assay: z-score of subpopulation abundance vs DMSO median, subpopulation auxotrophic for L; higher = larger share of this subpopulation than in DMSO controls; details: 10 µM; 24 h; SM minimal medium; subpopulation (auxotrophy): L
Procedure, shortened: as §1

[4] = system: Saccharomyces cerevisiae BY4741 SeMeCo community; assay: z-score of subpopulation abundance vs DMSO median, subpopulation auxotrophic for U; higher = larger share of this subpopulation than in DMSO controls; details: 10 µM; 24 h; SM minimal medium; subpopulation (auxotrophy): U
Procedure, shortened: as §1

[5] = system: Saccharomyces cerevisiae BY4741 SeMeCo community; assay: z-score of subpopulation abundance vs DMSO median, subpopulation auxotrophic for H; higher = larger share of this subpopulation than in DMSO controls; details: 10 µM; 24 h; SM minimal medium; subpopulation (auxotrophy): H
Procedure, shortened: as §1

[6] = system: Saccharomyces cerevisiae BY4741 SeMeCo community; assay: z-score of subpopulation abundance vs DMSO median, subpopulation auxotrophic for LU; higher = larger share of this subpopulation than in DMSO controls; details: 10 µM; 24 h; SM minimal medium; subpopulation (auxotrophy): LU
Procedure, shortened: as §1

[7] = system: Saccharomyces cerevisiae BY4741 SeMeCo community; assay: z-score of subpopulation abundance vs DMSO median, subpopulation auxotrophic for LM; higher = larger share of this subpopulation than in DMSO controls; details: 10 µM; 24 h; SM minimal medium; subpopulation (auxotrophy): LM
Procedure, shortened: as §1

[8] = system: Saccharomyces cerevisiae BY4741 SeMeCo community; assay: z-score of subpopulation abundance vs DMSO median, subpopulation auxotrophic for HM; higher = larger share of this subpopulation than in DMSO controls; details: 10 µM; 24 h; SM minimal medium; subpopulation (auxotrophy): HM
Procedure, shortened: as §1

[9] = system: Saccharomyces cerevisiae BY4741 SeMeCo community; assay: z-score of subpopulation abundance vs DMSO median, subpopulation auxotrophic for HU; higher = larger share of this subpopulation than in DMSO controls; details: 10 µM; 24 h; SM minimal medium; subpopulation (auxotrophy): HU
Procedure, shortened: as §1

[10] = system: Saccharomyces cerevisiae BY4741 SeMeCo community; assay: z-score of subpopulation abundance vs DMSO median, subpopulation auxotrophic for UM; higher = larger share of this subpopulation than in DMSO controls; details: 10 µM; 24 h; SM minimal medium; subpopulation (auxotrophy): UM
Procedure, shortened: as §1

[11] = system: Saccharomyces cerevisiae BY4741 SeMeCo community; assay: z-score of subpopulation abundance vs DMSO median, subpopulation auxotrophic for HL; higher = larger share of this subpopulation than in DMSO controls; details: 10 µM; 24 h; SM minimal medium; subpopulation (auxotrophy): HL
Procedure, shortened: as §1

[12] = system: Saccharomyces cerevisiae BY4741 SeMeCo community; assay: z-score of subpopulation abundance vs DMSO median, subpopulation auxotrophic for HLU; higher = larger share of this subpopulation than in DMSO controls; details: 10 µM; 24 h; SM minimal medium; subpopulation (auxotrophy): HLU
Procedure, shortened: as §1

[13] = system: Saccharomyces cerevisiae BY4741 SeMeCo community; assay: z-score of subpopulation abundance vs DMSO median, subpopulation auxotrophic for HUM; higher = larger share of this subpopulation than in DMSO controls; details: 10 µM; 24 h; SM minimal medium; subpopulation (auxotrophy): HUM
Procedure, shortened: as §1

[14] = system: Saccharomyces cerevisiae BY4741 SeMeCo community; assay: z-score of subpopulation abundance vs DMSO median, subpopulation auxotrophic for LUM; higher = larger share of this subpopulation than in DMSO controls; details: 10 µM; 24 h; SM minimal medium; subpopulation (auxotrophy): LUM
Procedure, shortened: as §1

[15] = system: Saccharomyces cerevisiae BY4741 SeMeCo community; assay: z-score of subpopulation abundance vs DMSO median, subpopulation auxotrophic for HLUM; higher = larger share of this subpopulation than in DMSO controls; details: 10 µM; 24 h; SM minimal medium; subpopulation (auxotrophy): HLUM
Procedure, shortened: as §1

[16] = system: Saccharomyces cerevisiae BY4741 SeMeCo community; assay: z-score of prototroph abundance vs DMSO median; higher = larger share of this subpopulation than in DMSO controls; details: 10 µM; 24 h; SM minimal medium; subpopulation (auxotrophy): Prototroph
Procedure, shortened: as §1

[17] = system: Saccharomyces cerevisiae BY4741 SeMeCo community; assay: z-score of subpopulation abundance vs DMSO median, subpopulation auxotrophic for HLM; higher = larger share of this subpopulation than in DMSO controls; details: 10 µM; 24 h; SM minimal medium; subpopulation (auxotrophy): HLM
Procedure, shortened: as §1

Compound | mean cell size [1] | z-score of subpopulation abundance [2] | z-score of subpopulation abundance [3] | z-score of subpopulation abundance [4] | z-score of subpopulation abundance [5] | z-score of subpopulation abundance [6] | z-score of subpopulation abundance [7] | z-score of subpopulation abundance [8] | z-score of subpopulation abundance [9] | z-score of subpopulation abundance [10] | z-score of subpopulation abundance [11] | z-score of subpopulation abundance [12] | z-score of subpopulation abundance [13] | z-score of subpopulation abundance [14] | z-score of subpopulation abundance [15] | z-score of prototroph abundance [16] | z-score of subpopulation abundance [17]
CNCCCC1c2ccccc2C=Cc2ccccc21 [Protriptyline hydrochloride] | 12.4 ± 0.15 | -0.4 | -0.45 | 0.84 | 0.19 | 0.57 | -0.93 | -0.42 | 0.37 | 0.52 | 0.25 | 0.54 | 0.54 | 0.28 | -0.01 |  | 
N#Cc1ccc2[nH]cc(CCCCN3CCN(c4ccc5oc(C(N)=O)cc5c4)CC3)c2c1 [Vilazodone HCl] | 12.34 ± 0.018 | 1.09 | 0.01 |  | 1.09 | -0.14 | 0.25 | 0.6 |  | -0.14 | 0.87 | -0.1 | 0.23 | 0.66 | -0.28 | -0.4 | 
CC(C(=O)O)c1ccc2c(c1)Cc1cccnc1O2 (stereo not given) [Pranoprofen] | 12.56 ± 0.067 | -0.49 | -0.28 | 0.43 | -0.08 | -0.35 | -0.7 | 0.14 | 0.43 | -0.93 |  | -0.3 | 0.27 | -0.12 | -0.06 | 0.32 | 
O=C(O)c1cccnc1Nc1cccc(C(F)(F)F)c1 [Niflumic acid] |  | 0.7 | -0.68 | 0.51 | -0.77 | 0.28 | -0.15 | -0.03 | -0.46 | -0.28 | -0.39 | -0.64 |  |  | -0.43 | -0.15 | 0.59
NC[C@H]1O[C@H](O[C@H]2[C@H](O)[C@@H](O[C@H]3O[C@H](CO)[C@@H](O)[C@H](N)[C@H]3O)[C@H](N)C[C@@H]2N)[C@H](N)C[C@@H]1O [Tobramycin] | 11.72 ± 0.043 | 0.73 | -0.45 | 0.79 | -1.81 | -0.02 | -0.17 | -0.2 | 0 | 0.54 | -0.46 | -0.41 | 0.03 | -0.69 | -1.08 |  | 
CCC[C@@H]1C[C@@H](C(=O)N[C@@H]([C@H]2O[C@H](SC)[C@H](OP(=O)(O)O)[C@@H](O)[C@H]2O)[C@H](C)Cl)N(C)C1 [Clindamycin Phosphate] |  | 0.65 | -0.86 | 0.48 | -0.77 | 0.78 | 0.11 | 0.11 | -0.25 | 1.19 | -0.71 | -0.85 |  | -0.05 | -0.47 | -0.33 | -0.65
CC1(C)S[C@@H]2[C@H](NC(=O)C(C(=O)O)c3ccccc3)C(=O)N2[C@H]1C(=O)O (stereo not given in full) [Carbenicillin disodium] |  | 0.64 | -0.23 | -0.46 | -0.07 | -0.26 | -0.02 | 0.66 | -0.53 | -0.3 |  | 0.36 |  | -0.76 | -0.61 | 0.19 | -0.53
CC(=O)OC(C)C[N+](C)(C)C (stereo not given) [Methacholine chloride] | 12.5 ± 0.13 | 0 | 0.65 | 0.32 | 0.16 | 1.46 | 0.88 | 0.64 |  |  | 0.45 | 0.55 | 0.26 | 0.92 | 0.95 | -0.97 | 
CCOC(=O)c1ccc(N)cc1 [Benzocaine hydrochloride] | 12.43 ± 0.056 | -1.03 | -0.9 | 1.42 | -0.31 | 0.5 | -0.93 | -0.65 | 0.87 | 0.51 | 0 | -0.85 | 0.44 | 0.12 |  | -0.32 | 
COc1cc([C@@H]2c3cc4c(cc3[C@@H](O[C@@H]3O[C@@H]5CO[C@@H](c6cccs6)O[C@H]5[C@H](O)[C@H]3O)[C@H]3COC(=O)[C@H]23)OCO4)cc(OC)c1O [Teniposide] | 12.5 ± 0.04 | 1.05 | 1.6 | 0.19 | 0.91 | 0.76 | 1.46 | 0.99 | 1.34 | 0.67 | 1.18 | 2.62 | 1.08 | 1.42 | 0.55 | -1.62 | 
CCc1c2c(nc3ccc(OC(=O)N4CCC(N5CCCCC5)CC4)cc13)-c1cc3c(c(=O)n1C2)COC(=O)[C@]3(O)CC [Irinotecan HCl Trihydrate] | 12.5 ± 0.15 | 1.27 | -0.66 | -0.91 | 0.65 | -0.66 | 0.19 | 0.47 | -0.6 | -0.07 | 0.06 | -0.35 | 0.52 | 0.14 | 0.04 |  | 
Clc1ccc(COC(Cn2ccnc2)c2ccc(Cl)cc2Cl)c(Cl)c1 (stereo not given) [Miconazole] | 12.5 ± 0.13 | -7.11 | -2.13 | 2.67 | 27.8 | 4.36 | -1.8 | 0.94 | 22.4 | 1.59 |  | 11.1 | 6.04 | 0.67 | 9.68 | -9.47 | 
COc1ccc2cc3[n+](cc2c1OC)CCc1cc2c(cc1-3)OCO2 [Berberine Sulfate] | 12.3 ± 0.28 | 0.74 | -1.84 | 1.36 |  | -0.21 |  | 0.24 | 0.8 | 0.73 | -0.5 | 0.06 |  | -0.27 |  | -0.5 | 0.13
C#CCC(Cc1cnc2nc(N)nc(N)c2n1)c1ccc(C(=O)N[C@@H](CCC(=O)O)C(=O)O)cc1 (stereo not given in full) [Pralatrexate] | 14.4 ± 0.34 | 2.68 | 3.17 | -4.47 | 3.97 | -3.34 | 3.24 | 5.98 | -3.79 |  | 4.02 | 0.5 | -2.23 | -1.33 | 1.08 | 0.41 | 
